USP2a inh – USP2a (human) protease inhibition; USP2 core, Ub-CHOP2 coupled fluorogenic reporter, 485/531; Potency, µM (doses to about 38.3 µM), inactives show at the top dose activity change, negative = inhibition, usual class: inhibitors; actives 0.01% (n = 330,000);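 note: potency is the fitted concentration of half-maximal effect; plate controls were DMSO wells for no effect and full inhibition by NEM control for full effect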
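Cell-free coupled assay: 10nM USP2 core preincubated 30min RT with compound in Tris-HCl pH 8.0/CaCl2/CHAPS buffer, then 25nM Ub-CHOP2 and 25nM reporter substrate; fluorescence (Ex 485/Em 531) read after 60min RT, normalized to NEM inhibition, concentration-response curves fitted.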
S2 tox – viability counter-screen for ATXN expression inhibitors | actives 0.49% (n = 400,000) | AID 651635 | Potency, µM (top dose mostly 56.7 µM), hits mostly cytotoxic | S2 cells (HEK-293 line with an ATXN2-luciferase reporter) viability, CellTiter-Fluor protease fluorescence, 24 h; note: potency is the fitted concentration of half-maximal effect; nearly all actives have a fitted effect of over 40% in size
USP1-UAF1 inh – blocks the human USP1/UAF1 deubiquitinase complex | recombinant USP1/UAF1, Ub-Rhodamine cleavage fluorescence | AID 743255 | actives 0.23% (n = 390,000) | Potency, µM (doses to about 57.1 µM), inactives show top-dose activity change, negative = inhibition, usual class: inhibitors | O94782; note: potency is the fitted concentration of half-maximal effect; % is set by controls: 0 for no effect and ±100 for the full control effect; nearly all actives have a fitted effect of over 60% in size
Target sequence (O94782 whole entry, looked up): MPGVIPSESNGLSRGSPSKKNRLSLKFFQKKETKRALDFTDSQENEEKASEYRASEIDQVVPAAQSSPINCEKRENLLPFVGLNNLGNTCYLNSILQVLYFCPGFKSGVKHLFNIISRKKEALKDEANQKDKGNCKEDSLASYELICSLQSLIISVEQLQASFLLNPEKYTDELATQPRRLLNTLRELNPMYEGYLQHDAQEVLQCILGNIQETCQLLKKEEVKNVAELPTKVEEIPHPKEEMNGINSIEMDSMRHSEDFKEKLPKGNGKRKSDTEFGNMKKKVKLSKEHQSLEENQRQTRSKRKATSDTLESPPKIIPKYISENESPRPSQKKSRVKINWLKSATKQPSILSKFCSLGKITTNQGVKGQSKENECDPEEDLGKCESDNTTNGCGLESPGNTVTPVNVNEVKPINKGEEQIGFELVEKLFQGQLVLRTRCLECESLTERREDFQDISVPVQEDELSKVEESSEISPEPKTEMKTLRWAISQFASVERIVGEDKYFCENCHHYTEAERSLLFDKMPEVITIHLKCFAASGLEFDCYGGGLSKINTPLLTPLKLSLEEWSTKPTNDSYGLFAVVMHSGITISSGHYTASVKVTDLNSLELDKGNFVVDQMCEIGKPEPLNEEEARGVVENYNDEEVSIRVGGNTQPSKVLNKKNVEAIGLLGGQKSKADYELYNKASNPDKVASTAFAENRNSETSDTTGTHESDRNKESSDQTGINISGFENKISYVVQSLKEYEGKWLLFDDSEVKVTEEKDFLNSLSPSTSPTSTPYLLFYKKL
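Step one: compound is pinned into 1nM USP1/UAF1 in HEPES pH 7.8 buffer with TCEP. Step two: 15 min room-temperature incubation. Step three: Ub-Rho (150nM final) starts cleavage, tracked by fluorescence over six one-minute reads.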
ATXN2 expr inh – reduces ATXN2 reporter expression in HEK-293 cells; Potency, µM (titrated, usually from 57 µM), inactives show top-dose activity change, negative = inhibition, most hits filed as inhibitors; HEK-293 ATXN2-luciferase reporter, luminescence, 24 h; actives 0.72% (n = 360,000); note: potency is the fitted concentration of half-maximal effect; % is set by controls: 0 for no effect and ±100 for the full control effect; nearly all actives have a fitted effect of over 55% in size
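qHTS (up to 57 uM final) was run with 24 h compound exposure of reporter cells at 37 °C. Each well was multiplexed: SteadyGlo luminescence measured ATXN2-luciferase expression after a fluorogenic Gly-Phe-AFC viability readout (25 uM final).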
IL-1B inflam inh – blocks inflammasome-driven IL-1 beta release; THP-1 LPS/ATP IL-1B secretion, AlphaLISA, 16 h; active compounds read low; activity change, % at 57.5 µM; actives 4.7% (n = 360,000); in the data active = activity change below about -50%; inconclusive = mostly about -30% to -49%; note: % is set by controls: 0 for no effect and ±100 for the full control effect
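Secreted IL-1B measured by AlphaLISA bead assay after 16 h compound exposure of THP-1 cells; compounds (final up to 57.5 uM) added 1 h before LPS (250 ng/mL) and ATP (1.25 mM) stimulation; lower signal means less secretion.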
Numbers without * were called inactive; i = inactive; ? = inconclusive; . = not tested or not shown; [ ] = remark or other dose. Hits are enriched below; roughly 4.8% of the tested compounds scored in any of these assays. Unless noted, calls come from the whole dose curve; as a rule, active = well fitted curve in the direction sought with a large enough effect; inconclusive = small, poorly fitted or top-dose-only effect, or another doubt; inactive = no such curve, though single readings can be large; an effect the other way counts as inactive or inconclusive.

SMILES	USP2a inh	S2 tox	USP1-UAF1 inh	ATXN2 expr inh	IL-1B inflam inh
CCOC(=O)C(CN1CCCC1)c1ccccc1 (centres undefined)	1.5%	i	-10.2%	0.0%	20.4
CC(=O)ON=C1C=CC(=C(C#N)c2ccccc2)C=C1	.	14.1µM*	.	14.1µM*	-111.1*
N=c1ccn(CC(=O)c2ccc(-c3ccccc3)cc2)cc1	-4.1%	i	-2.7%	2.99µM*	-69.2*
Cc1[nH]c2ccccc2c1C(=O)/C=C/c1ccccc1	-4.8%	i	-15.0%	68.8%	-95.5*
COc1ccc(NC(=O)C#Cc2ccccc2)cc1	1.3%	i	4.1%	27.5%	.
CC(C)[C@H](CO)Nc1nc(Nc2ccc(Cl)c(C(=O)O)c2)c2ncn(C(C)C)c2n1	2.7%	i	-22.8%	-7.8%	7.6
CNC[C@H](CC1CCCCC1)NC[C@H](CO)NCC1(c2ccccc2)CC1	1.6%	i	-2.5%	?	-27.4
Cc1cc(-c2ccnc(-n3ncc(C(=O)N4CCCCC4c4cccnc4)c3C3CC3)n2)c(C)s1 (centres undefined)	.	i	.	.	.
CCCCCNC(=O)N1CCC(CN(Cc2ccc(Cl)cc2)Cc2ccc([N+](=O)[O-])s2)C1 (centres undefined)	.	.	.	27.3µM*	.
COc1ccc(N2CCC(CNC(=S)Nc3c(C)cc(C)cc3C)C2)cc1 (centres undefined)	0.0%	?	-20.7%	.	0.0
Cc1cccc(C)c1NC(=O)CN(C)C(=O)C1CCN(c2ncnc3sc(C)c(C)c23)CC1	-0.1%	i	-18.0%	3.8%	-5.9
CC1=C([N+](=O)[O-])C(c2cccc(Br)c2)C2=C(N1)c1ccccc1C2=O (centres undefined)	0.5%	?	?	?	-63.0*
O=C(Nc1ccccc1)c1cc(C2CCCN(C(=O)C3CC3)C2)on1 (centres undefined)	.	i	.	10µM*	7.1
CN1CCN(c2ccccc2NC(=O)c2ccc(N3CCCC3)c([N+](=O)[O-])c2)CC1	-0.4%	?	-12.5%	-23.4%	-77.9*
COC(=O)C=C1CCC2C3CCC4=CC(=O)C(Br)CC4(C)C3C(=O)CC12C (centres undefined)	.	.	-22.1%	31.6µM*	-94.6*
CCOc1ccc(N(C)S(=O)(=O)c2ccc3c(c2)CCCN3C(C)=O)cc1	.	?	-24.0%	-5.8%	.
Cn1nnnc1SCC(=O)Nc1ccc(C(=O)N2CCN(Cc3ccccc3F)CC2)cc1	1.2%	?	-20.6%	-2.1%	-5.0
Cc1csc(NC(=O)C2(C)CCN2C(=O)C(C)C)c1C#N (centres undefined)	.	i	.	-0.9%	50.3
Oc1ccc2ccccc2c1CN1CCCC1	-0.4%	i	-10.9%	24.7%	27.4
CN(C)C(=O)c1cccc(-c2cccc(-c3nc(C(=O)NCc4ccccc4)cc4c3[C@@H](CCO)N(S(=O)C(C)(C)C)C4)c2)c1 (some centres undefined)	.	.	.	-29.2%	-55.2*
COc1cccc(-n2c(SCC(=O)N3CCc4ccccc43)nc3c([nH]c4ccccc43)c2=O)c1	.	i	-25.8%	10.4%	.
COc1ccc([C@@H]2CC=C(C(=O)O)[C@H](c3ccc(F)cc3)N2S(=O)(=O)c2ccc(Cl)cc2)cc1	0.2%	i	-10.6%	10.6%	30.0
CCSc1ccc(-c2cc(NC=O)c3ncc(-c4cccc(C(=O)NCCN(C)C)c4)n3c2)cc1	.	i	.	?	-107.5*
O=C(c1ccc(Cl)c(S(=O)(=O)N2CCCCCC2)c1)N1CCN(c2ccccc2O)CC1	-0.2%	i	-20.3%	-10.5%	-68.3*
Cc1cc(C)c(NC(=O)Cn2c(=O)n(Cc3ccc(C(=O)NCc4ccco4)cc3)c(=O)c3sccc32)c(C)c1	.	.	1.4%	.	.
SMILES	USP2a inh	S2 tox	USP1-UAF1 inh	ATXN2 expr inh	IL-1B inflam inh
O=C1Nc2ccc(Br)cc2C1=C1CCCCC1	4.2%	i	-21.9%	-1.6%	29.0
O=c1[nH]c(/C=C/c2ccc(OC(F)F)cc2)nc2c1cnn2-c1ccccc1	1.8%	i	1.9%	-25.0%[11.3 µM]	-56.1*
COc1ccc(-c2nnc3sc(-c4cccs4)nn23)cc1OC	-1.3%	i	-14.2%	2.4%	-52.4*
O=C(c1cc2cc(Cl)ccc2[nH]1)N1CCN(c2ccc(F)cc2)CC1	0.7%	i	-30.5%	0.0%	-85.0*
O=S(=O)(c1ccc(F)cc1)N1CCN(CC(O)COc2ccccc2F)CC1 (centres undefined)	1.5%	i	-20.4%	-10.7%	14.0
O=C(Nc1ccc2nc3n(c(=O)c2c1)CCCC3)c1ccccc1F	-0.6%	i	-12.7%	64.1%	-11.2
COc1cc(/C=C/C(=O)c2c(O)ccc3c(C)cc(=O)oc23)ccc1O	.	i	-12.0%	-32.6%	-79.7*
COC(=O)c1cccc(NC(=S)Nc2ccc(Cl)c(Cl)c2)c1	-1.5%	?	-9.4%	-37.7%	-64.8*
CC(=O)N(Cc1ccc(F)cc1)C1=C(NCCc2ccccc2)C(=O)c2ccccc2C1=O	-2.2%	28.2µM*	?	12.6µM*	-79.3*
COc1ccccc1OC(C)C(=O)Nc1c(C(=O)c2ccc(Cl)cc2)oc2ccccc12 (centres undefined)	.	i	-15.7%	15.3%	.
COc1ccc(OC)c(N(CC(=O)NCCSCc2ccc(C)cc2)S(C)(=O)=O)c1	0.4%	i	3.5%	-11.8%	-62.2*
Cc1cc(-c2nnc3n2N=C(c2ccccc2)CS3)n[nH]1	-3.2%	.	4.6%	50.4%	.
Cc1ccccc1NC(=O)Cn1c(=O)oc2cc(Br)ccc21	.	.	-27.9%	.	.
C=CC[C@@H](CC(=O)N[C@H](CO)Cc1ccccc1)C(=O)N[C@H](COC(=O)[C@@H](CC=C)CC(=O)OC(C)(C)C)Cc1c[nH]c2ccccc12	1.6%	?	11.6%	?	?
CCCC(=O)NC(c1ccc(C)cc1)c1ccc2cccnc2c1O (centres undefined)	3.1%	i	-25.6%	?	183.6
COc1ccccc1N(Cc1ccccc1)S(=O)(=O)c1cccc(C(=O)N2CCCCC2)c1	1.4%	?	-24.3%	?	-57.9*
COCCNC(=S)N(CCc1c(C)[nH]c2ccc(Cl)cc12)Cc1cccs1	-4.0%	?	-22.5%	?	-92.3*
C=CC[C@H](CC(=O)N(CCO)Cc1ccccc1)C(=O)N[C@H](COC(=O)[C@@H](CC=C)Cc1ccc(F)cc1)Cc1ccccc1	-1.8%	.	?	?	-55.6*
CCN(CC)CCN(C(=O)CCS(=O)(=O)c1ccccc1)c1nc2cc(OC)c(OC)cc2s1	-0.2%	?	-6.4%	2.8%	8.2
COc1ccc(CCN2C(=O)NC(NC(C)=O)(C(F)(F)F)C2=O)cc1OC (centres undefined)	2.0%	i	-17.0%	0.6%	16.8
COc1ccc(F)c(CN2CCC(CO)(Cc3cccc(C(F)(F)F)c3)CC2)c1	1.2%	i	-2.9%	-36.1%	?
CN[C@H](CC(C)C)C(=O)N[C@H]1C(=O)N[C@@H](CC(N)=O)C(=O)N[C@H]2C(=O)N[C@H]3C(=O)N[C@H](C(=O)N[C@@H](C(=O)O)c4cc(O)cc(O)c4-c4cc3ccc4O)[C@H](O)c3ccc(c(Cl)c3)Oc3cc2cc(c3O[C@@H]2O[C@H](CO)[C@@H](O)[C@H](O)[C@H]2O[C@H]2C[C@](C)(N)C(O)[C@H](C)O2)Oc2ccc(cc2Cl)[C@H]1O (some centres undefined)	.	i	.	.	.
CCN(CC(=O)Nc1cc(S(=O)(=O)N2CCCCC2)ccc1Cl)Cc1ccccc1	3.9%	?	-32.2%	-20.8%	5.8
Cc1nc(N2CCN(Cc3ccc(Cl)cc3)CC2)c2oc3ccccc3c2n1	-0.1%	i	-17.1%	?	-63.4*
COc1ccc(CCn2c(C)cc(C(=O)CCl)c2C)cc1OC	0.3%	.	?	?	-100.5*

Assay outcomes deposited in PubChem BioAssay by National Center for Advancing Translational Sciences (NCATS).
